# Source: PubChem BioAssay (NCATS)
# Inconclusive results are not listed. Entries that show only a call come without a potency. The source made the active and inactive calls. The call rests on the fitted dose curve; in most records, active means well fitted inhibition curve with a large enough effect; inconclusive means small, poorly fitted or top-dose-only effect; inactive means flat fitted curve, though single readings scatter.
# Biological target: Aldehyde dehydrogenase, mitochondrial (Homo sapiens) (UniProt P05091)
# Assay: qHTS for Inhibitors of the Aldehyde Dehydrogenase Family (ALDH2) Primary screen (AID 2061308); further: nearly all actives have a fitted effect of over 55% in size
# Details: ALDH2 enzyme inhibition qHTS, 1536-well; series mostly up to 56 µM
row,SMILES,Potency
1,O=C(O)c1cc(-c2ccccc2)nc2ccccc12,inactive
2,CCOC(=O)c1sc(NC(=O)[C@H](C(C)C)n2c(=O)[nH]c3ccccc3c2=O)nc1C,inactive
3,C[C@H](Nc1cc2c(-c3ccc4c(c3)OCO4)noc2cn1)c1ccccc1,inactive
4,O=C(O)CC1CCC(c2ccc(NC(=O)c3nnc(Nc4ccc(F)c(F)c4)o3)cc2)CC1 (stereo not drawn),inactive
5,CC(=O)c1ccc2c(c1)[C@H](NC(=O)c1ccc(F)c(Cl)c1)[C@H](O)C(C)(C)O2,inactive
6,O=C(c1cc(Cc2n[nH]c(=O)c3ccccc23)ccc1F)N1CCCNCC1,inactive
7,CN[C@@H]1[C@@H](O)[C@@H](O[C@@H]2[C@@H](O)[C@H](O[C@H]3O[C@@H]([C@@H](C)NC)CC[C@H]3N)[C@@H](N)C[C@H]2N)OC[C@]1(C)O,inactive
8,O=S(=O)(Nc1ccccc1N1CCCCC1)c1ccc(Cl)s1,inactive
9,CC(C)C(CO)Nc1nc(Nc2cc(N)cc(Cl)c2)c2ncn(C(C)C)c2n1 (stereo not drawn),inactive
10,CC(C)c1c(NC(=O)Nc2ccc(Cl)cc2)c(=O)n(-c2ccccc2)n1C,inactive
11,CC[C@H]1OC(=O)[C@H](C)[C@@H](O[C@H]2C[C@@](C)(OC)[C@@H](O)[C@H](C)O2)C(C)[C@@H](O[C@@H]2O[C@H](C)C[C@H](N(C)C)[C@H]2O)[C@](C)(O)C[C@@H](C)CN(C)[C@H](C)[C@@H](O)[C@]1(C)O (stereo partly drawn),inactive
12,CCCSc1nc(NC2CC2c2ccc(F)c(F)c2)c2nnn(C3CC(OCCO)C(O)C3O)c2n1 (stereo not drawn),inactive
13,O=C1C(Cc2ccc(O)cc2)N2C(=O)CCN(C(=O)NCc3ccccc3)C2CN1Cc1cccc2ccccc12 (stereo not drawn),inactive
